Experiments:
Experiment in all cases: DAPPL (digital affinity profiling via proximity ligation, sequencing); 10 mM Tris-HCl pH 7.5, 50 mM NaCl, 1 mM DTT, 4% glycerol, room temperature, 30 min; GST-TFs on glutathione beads, 16-mer random dsDNA library, 0.1% formaldehyde crosslink after washing; high values mean tight binding
FEV = target: T1, FEV (Homo sapiens, UniProt Q99581 1-238); settings: protein: recombinant; tags: N-terminal GST; dsDNA, one strand shown
T1 sequence: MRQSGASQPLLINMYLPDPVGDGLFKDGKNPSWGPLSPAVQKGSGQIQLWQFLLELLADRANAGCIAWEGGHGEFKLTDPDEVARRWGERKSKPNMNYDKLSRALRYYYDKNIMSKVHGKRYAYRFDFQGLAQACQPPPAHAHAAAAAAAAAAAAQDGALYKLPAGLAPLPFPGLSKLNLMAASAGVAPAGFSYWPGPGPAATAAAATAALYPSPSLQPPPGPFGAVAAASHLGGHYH
In short: (§1)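 Human transcription factors carrying a GST fusion were produced in yeast, bound to glutathione beads, tagged with DNA barcodes and pooled together with a tag-only sample. Each pool was held with 200 nmole of a random double-stranded 16-mer DNA library in Tris/NaCl/DTT/glycerol buffer for 30 min at room temperature, then washed, crosslinked in 0.1% formaldehyde, proximity-ligated with BsaI/T4 ligase (1 h, 37 °C), PCR-amplified and sequenced on an Illumina NextSeq500. Binding signal is the read frequency of each hexamer for a given factor divided by its frequency in the tag-only sample.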

ETV5 = ETV5 (Homo sapiens, UniProt P41161 1-510); settings: protein: recombinant; tags: N-terminal GST; dsDNA, one strand shown
ETV5, sequence (P41161 whole entry): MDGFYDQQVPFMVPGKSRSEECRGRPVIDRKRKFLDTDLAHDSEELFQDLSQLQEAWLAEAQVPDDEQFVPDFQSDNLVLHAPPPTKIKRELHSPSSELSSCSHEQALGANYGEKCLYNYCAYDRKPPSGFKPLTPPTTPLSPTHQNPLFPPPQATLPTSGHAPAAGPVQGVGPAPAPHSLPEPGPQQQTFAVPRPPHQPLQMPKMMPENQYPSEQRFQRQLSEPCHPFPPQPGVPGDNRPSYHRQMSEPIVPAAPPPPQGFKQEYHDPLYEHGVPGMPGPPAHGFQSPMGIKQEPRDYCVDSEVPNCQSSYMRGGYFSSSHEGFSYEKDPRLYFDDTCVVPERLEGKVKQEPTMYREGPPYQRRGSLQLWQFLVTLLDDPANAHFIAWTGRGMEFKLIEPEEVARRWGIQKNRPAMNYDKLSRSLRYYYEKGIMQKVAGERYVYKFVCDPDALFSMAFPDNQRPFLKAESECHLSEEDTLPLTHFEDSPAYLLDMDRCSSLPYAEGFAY
In short: as §1

HSF1 = HSF1 (Homo sapiens, UniProt Q00613 1-529); settings: protein: recombinant; tags: N-terminal GST; chain copies: 3; dsDNA, one strand shown
HSF1, sequence (Q00613 whole entry): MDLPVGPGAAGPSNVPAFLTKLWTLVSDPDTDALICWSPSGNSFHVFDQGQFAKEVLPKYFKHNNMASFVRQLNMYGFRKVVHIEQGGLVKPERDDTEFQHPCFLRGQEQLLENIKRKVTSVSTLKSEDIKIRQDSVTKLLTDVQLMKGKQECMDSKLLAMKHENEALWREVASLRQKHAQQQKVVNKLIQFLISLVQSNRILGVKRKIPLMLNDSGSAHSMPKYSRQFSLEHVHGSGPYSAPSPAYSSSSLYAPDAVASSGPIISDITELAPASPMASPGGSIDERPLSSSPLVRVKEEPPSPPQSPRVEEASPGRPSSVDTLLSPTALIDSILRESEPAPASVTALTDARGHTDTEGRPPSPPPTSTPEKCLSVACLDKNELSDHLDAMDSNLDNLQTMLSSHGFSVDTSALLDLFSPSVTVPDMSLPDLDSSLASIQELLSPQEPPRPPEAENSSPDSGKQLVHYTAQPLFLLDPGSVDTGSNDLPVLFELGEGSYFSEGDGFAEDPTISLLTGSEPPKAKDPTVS
In short: as §1

SPIC = target: T2, SPIC (Homo sapiens, UniProt Q8N5J4 1-248); settings: protein: recombinant; tags: N-terminal GST; dsDNA, one strand shown
T2 sequence: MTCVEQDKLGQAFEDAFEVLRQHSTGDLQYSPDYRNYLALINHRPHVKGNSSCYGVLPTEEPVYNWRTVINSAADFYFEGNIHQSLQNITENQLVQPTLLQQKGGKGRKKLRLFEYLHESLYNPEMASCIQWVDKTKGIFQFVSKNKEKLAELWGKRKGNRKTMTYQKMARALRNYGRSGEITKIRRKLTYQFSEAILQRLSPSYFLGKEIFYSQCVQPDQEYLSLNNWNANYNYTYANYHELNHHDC
In short: as §1

ELF4 = ELF4 (Homo sapiens, UniProt Q99607 1-663); settings: protein: recombinant; tags: N-terminal GST; dsDNA, one strand shown
ELF4, sequence (Q99607 whole entry): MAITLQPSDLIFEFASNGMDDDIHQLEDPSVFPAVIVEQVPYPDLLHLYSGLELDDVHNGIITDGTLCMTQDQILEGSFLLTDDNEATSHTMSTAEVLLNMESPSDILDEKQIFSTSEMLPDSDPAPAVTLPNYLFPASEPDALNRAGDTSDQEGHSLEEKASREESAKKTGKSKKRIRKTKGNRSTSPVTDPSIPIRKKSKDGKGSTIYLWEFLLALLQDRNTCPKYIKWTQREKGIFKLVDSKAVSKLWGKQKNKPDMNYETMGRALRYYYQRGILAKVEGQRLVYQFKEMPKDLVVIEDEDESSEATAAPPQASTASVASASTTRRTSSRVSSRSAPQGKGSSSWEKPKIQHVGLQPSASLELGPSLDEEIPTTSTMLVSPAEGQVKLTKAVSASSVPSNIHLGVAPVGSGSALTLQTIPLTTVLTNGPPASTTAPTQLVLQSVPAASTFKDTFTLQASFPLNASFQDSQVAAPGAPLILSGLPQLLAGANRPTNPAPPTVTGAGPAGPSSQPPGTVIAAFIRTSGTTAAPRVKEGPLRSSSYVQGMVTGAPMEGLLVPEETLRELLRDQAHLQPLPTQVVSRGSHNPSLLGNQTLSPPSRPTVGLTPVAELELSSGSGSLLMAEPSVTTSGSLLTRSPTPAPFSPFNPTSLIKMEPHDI
In short: as §1

ELK4 = target: T3, ELK4 (Homo sapiens, UniProt P28324-2 1-405); settings: protein: recombinant; tags: N-terminal GST; dsDNA, one strand shown
T3 sequence: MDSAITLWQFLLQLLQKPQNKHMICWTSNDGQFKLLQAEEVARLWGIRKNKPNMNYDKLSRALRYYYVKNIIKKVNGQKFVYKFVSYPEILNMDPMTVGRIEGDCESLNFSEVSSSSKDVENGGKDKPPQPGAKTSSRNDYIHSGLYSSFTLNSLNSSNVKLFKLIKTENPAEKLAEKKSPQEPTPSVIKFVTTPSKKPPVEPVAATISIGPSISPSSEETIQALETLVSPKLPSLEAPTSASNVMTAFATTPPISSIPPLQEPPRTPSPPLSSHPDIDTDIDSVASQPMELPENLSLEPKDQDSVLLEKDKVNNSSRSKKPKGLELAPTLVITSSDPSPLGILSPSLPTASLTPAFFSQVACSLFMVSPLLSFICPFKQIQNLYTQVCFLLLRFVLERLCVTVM
In short: as §1

ETV2 = target: T4, ETV2 (Homo sapiens, UniProt O00321 1-342); settings: protein: recombinant; tags: N-terminal GST; dsDNA, one strand shown
T4 sequence: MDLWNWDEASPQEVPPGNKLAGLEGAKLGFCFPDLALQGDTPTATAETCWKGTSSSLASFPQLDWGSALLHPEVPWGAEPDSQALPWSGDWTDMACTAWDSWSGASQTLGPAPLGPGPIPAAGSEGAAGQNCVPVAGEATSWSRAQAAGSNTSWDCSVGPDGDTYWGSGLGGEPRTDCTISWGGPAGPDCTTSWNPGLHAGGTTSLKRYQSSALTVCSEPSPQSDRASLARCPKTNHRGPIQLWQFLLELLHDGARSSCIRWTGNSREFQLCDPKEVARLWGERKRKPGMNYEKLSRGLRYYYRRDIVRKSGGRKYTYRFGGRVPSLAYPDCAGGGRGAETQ
In short: as §1

ELF3 = target: T5, ELF3 (Homo sapiens, UniProt P78545 1-371); settings: protein: recombinant; tags: N-terminal GST; dsDNA, one strand shown
T5 sequence: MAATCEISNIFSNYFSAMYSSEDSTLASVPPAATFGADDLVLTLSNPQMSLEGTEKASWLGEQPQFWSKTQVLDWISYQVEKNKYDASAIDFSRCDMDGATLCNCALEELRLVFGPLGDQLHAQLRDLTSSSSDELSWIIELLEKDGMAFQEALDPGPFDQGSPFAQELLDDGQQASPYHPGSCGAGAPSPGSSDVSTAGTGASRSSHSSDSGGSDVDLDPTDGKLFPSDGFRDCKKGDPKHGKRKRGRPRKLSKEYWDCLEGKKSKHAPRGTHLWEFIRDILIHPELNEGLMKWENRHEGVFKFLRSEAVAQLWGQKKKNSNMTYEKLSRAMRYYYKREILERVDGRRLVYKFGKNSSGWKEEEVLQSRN
In short: as §1

CRX = CRX (Homo sapiens, UniProt O43186 1-299); settings: protein: recombinant; tags: N-terminal GST; dsDNA, one strand shown
CRX, sequence (O43186 whole entry): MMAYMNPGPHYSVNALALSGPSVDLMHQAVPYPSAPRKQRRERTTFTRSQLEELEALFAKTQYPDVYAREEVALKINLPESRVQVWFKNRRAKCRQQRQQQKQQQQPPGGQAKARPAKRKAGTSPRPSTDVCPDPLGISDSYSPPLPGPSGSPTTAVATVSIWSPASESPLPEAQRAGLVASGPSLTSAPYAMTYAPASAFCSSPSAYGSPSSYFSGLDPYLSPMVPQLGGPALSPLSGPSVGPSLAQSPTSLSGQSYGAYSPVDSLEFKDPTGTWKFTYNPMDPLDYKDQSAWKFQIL
In short: as §1

ETV1 = ETV1 (Homo sapiens, UniProt P50549 1-477); settings: protein: recombinant; tags: N-terminal GST; dsDNA, one strand shown
ETV1, sequence (P50549 whole entry): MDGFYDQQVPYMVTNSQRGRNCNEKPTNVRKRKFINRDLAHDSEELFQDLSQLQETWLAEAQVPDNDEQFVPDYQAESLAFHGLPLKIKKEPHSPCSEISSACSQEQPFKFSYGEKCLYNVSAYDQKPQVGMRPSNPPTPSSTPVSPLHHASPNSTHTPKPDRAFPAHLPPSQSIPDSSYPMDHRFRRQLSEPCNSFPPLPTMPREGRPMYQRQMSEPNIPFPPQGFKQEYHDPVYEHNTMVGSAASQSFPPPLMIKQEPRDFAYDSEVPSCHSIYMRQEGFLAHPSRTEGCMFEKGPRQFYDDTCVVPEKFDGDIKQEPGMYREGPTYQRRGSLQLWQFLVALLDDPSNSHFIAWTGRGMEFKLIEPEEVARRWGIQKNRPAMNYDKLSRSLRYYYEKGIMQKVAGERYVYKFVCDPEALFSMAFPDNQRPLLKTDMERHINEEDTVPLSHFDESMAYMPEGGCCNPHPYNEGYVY
In short: as §1

## TCCTCC
FEV
  binding signal: 1.55 fold enrichment (6-mer frequency, TF over GST control)
ETV5
  binding signal: 1.59 fold enrichment (6-mer frequency, TF over GST control)
HSF1
  binding signal: 1.27 fold enrichment (6-mer frequency, TF over GST control)
SPIC
  binding signal: 1.57 fold enrichment (6-mer frequency, TF over GST control)
ELF4
  binding signal: 1.62 fold enrichment (6-mer frequency, TF over GST control)
ELK4
  binding signal: 1.48 fold enrichment (6-mer frequency, TF over GST control)
ETV2
  binding signal: 1.86 fold enrichment (6-mer frequency, TF over GST control)
ELF3
  binding signal: 1.22 fold enrichment (6-mer frequency, TF over GST control)
CRX
  binding signal: 1.4 fold enrichment (6-mer frequency, TF over GST control)
ETV1
  binding signal: 1.53 fold enrichment (6-mer frequency, TF over GST control)

— paper PMC7862700, “An all-to-all approach to the identification of sequence-specific readers for epigenetic DNA modifications on cytosine”
